Compound activity from PubChem.
KB-3-1 cytotox: qHTS assay for MDR1-selective chemotherapeutics: Primary screen using the parental adenocarcinoma cell KB-3-1; KB-3-1 viability, CellTiter-Glo ATP luminescence, 72 h; Potency, µM (doses to about 46.1 µM), usual class: cytotoxic; 400,000 compounds, 1.4% hits; further: potency means the concentration at half of the fitted maximal effect; on the % scale 0 is the no-effect control and ±100 the full control effect; nearly all actives have a fitted effect of over 60% in size
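Viability of parental KB-3-1 cells, measured by CellTiter-Glo luminescence, followed a 72 h incubation at 37 °C with pinned compounds in phenol-red-free DMEM containing 10% FBS.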
SW480 rerep: A quantitative high throughput screen for small molecules that induce DNA re-replication in SW480 colon adenocarcinoma cells; Potency, µM (series often up to 46.1 µM), inactives show at the highest dose re-replication activation, hits mostly activators; AID 624297, 2012; 340,000 compounds, 1.8% hits; SW480 DNA re-replication, Hoechst DNA content imaging, 48 h; further: potency means the concentration at half of the fitted maximal effect; % of control where 0% means no effect; nearly all actives have a fitted effect of over 55% in size
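SW480 cells exposed to compounds for 48 hr at 37 C, 5% CO2, then Hoechst-stained 40 min. Nuclear DNA content imaged by fluorescence scanning (405 nm excitation, 500-530 nm emission); re-replication scored as increased high-intensity nuclei.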
S-ASM inh: Inhibitors of Secretory Acid Sphingomyelinase (S-ASM): qHTS | AID 504937, 2011 | Sphingomyelin phosphodiesterase (Homo sapiens), P17405 | placental ASM, HMU-PC fluorogenic substrate, 60 min | Potency, µM (highest dose often 57.5 µM), for inactives: at the highest dose activity change, negative = inhibition, hits mostly inhibitors | 340,000 compounds, 0.006% hits; further: potency means the concentration at half of the fitted maximal effect
Target sequence (P17405 47-631 limits assumed): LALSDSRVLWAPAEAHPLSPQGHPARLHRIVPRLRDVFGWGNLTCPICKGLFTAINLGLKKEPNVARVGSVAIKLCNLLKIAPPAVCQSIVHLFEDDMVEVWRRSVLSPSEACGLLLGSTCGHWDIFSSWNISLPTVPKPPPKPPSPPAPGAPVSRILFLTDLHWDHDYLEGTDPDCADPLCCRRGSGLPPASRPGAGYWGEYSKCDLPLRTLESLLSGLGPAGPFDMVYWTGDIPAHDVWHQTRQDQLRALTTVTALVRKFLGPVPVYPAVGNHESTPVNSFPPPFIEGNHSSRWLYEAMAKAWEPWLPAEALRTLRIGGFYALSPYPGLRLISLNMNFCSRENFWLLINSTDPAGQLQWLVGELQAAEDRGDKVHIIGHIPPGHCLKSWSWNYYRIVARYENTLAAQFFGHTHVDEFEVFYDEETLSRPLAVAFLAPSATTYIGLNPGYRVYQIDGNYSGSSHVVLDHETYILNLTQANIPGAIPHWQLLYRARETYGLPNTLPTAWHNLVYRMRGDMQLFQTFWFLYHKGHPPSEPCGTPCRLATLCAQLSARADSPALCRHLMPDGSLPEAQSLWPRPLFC
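HMU-PC0 cleavage (9 uM final) by human placental ASM, 60 min at 37 °C following 10 min compound exposure at RT; stopped at pH 10, fluorescence Ex 386/Em 447 nm.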
MCF10A rerep: A quantitative high throughput screen for small molecules that induce DNA re-replication in MCF 10a normal breast cells | MCF 10A DNA re-replication, Hoechst nuclear intensity, 48 h | Potency, µM (doses to about 46.1 µM), for the others: at the top dose activity, positive = re-replication, most hits filed as activators | 350,000 compounds, 2.9% hits | AID 624296, 2012; further: potency means the concentration at half of the fitted maximal effect; % of control where 0% means no effect; nearly all actives have a fitted effect of over 50% in size
KB-V1 MDR tox: qHTS assay for MDR1-selective chemotherapeutics: Primary screen using the drug-selected MDR subline cells KB-V1; KB-V1 MDR cells viability, CellTiter-Glo, 72 h; Potency, µM (series often up to 46.1 µM), most hits filed as cytotoxic; 400,000 compounds, 3.4% hits; AID 1347076, 2019; further: potency means the concentration at half of the fitted maximal effect; on the % scale 0 is the no-effect control and ±100 the full control effect; nearly all actives have a fitted effect of over 60% in size
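Drug-selected KB-V1 cells, grown in DMEM lacking phenol red with 10% FBS, receive compound titrations; after three days at 37 degrees C, surviving cell ATP is quantified by CellTiter-Glo luminescence and responses normalized and curve-fitted.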
Giardia killer: Small Molecules that selectively kill Giardia lamblia: qHTS; Giardia lamblia trophozoite viability; activity change, % at 7.66 µM, hits read low; 340,000 compounds, 0.15% hits; AID 540267, 2011; in the data active means activity change below about -80%; inconclusive means between about -30% and that limit;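 further: parasites exposed to compound for two days anaerobically before the ATP read; on the % scale 0 is the no-effect control and ±100 the full control effect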
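Luminescence from cellular ATP indicates surviving trophozoites (100 cells/well) following 48 hrs anaerobic compound treatment at 37 deg C; signal develops 15-30 min at room temperature.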
Starred values were filed as active, the others as inactive; i = inactive; ? = inconclusive; . = not tested or not shown. The list is not random: actives were taken first. Their share in the collection is about 6.9%. Unless noted, the call rests on the fitted dose curve; in most records, active means well fitted curve in the direction sought with a large enough effect; inconclusive means small, poorly fitted or top-dose-only effect, or another doubt; inactive means no such curve, though single readings can be large; an effect the other way counts as inactive or inconclusive.

SMILES	KB-3-1 cytotox	SW480 rerep	S-ASM inh	MCF10A rerep	KB-V1 MDR tox	Giardia killer
Cc1ccc2c(CNCc3cccs3)c(C(=O)O)n(Cc3ccc(F)cc3)c2c1	12µM*	.	.	.	i	.
CC(C)N(c1ccccc1)c1ccc(NC(=S)NCCN(C)C)cc1	?	?	-3%	?	i	-4
CCc1ccc(CN(C)C(=O)c2cc(COc3cc(C)c(Cl)c(C)c3)on2)nc1	i	-4%	-9%	23µM*	i	2
Cc1ccc(N(CC(O)Cn2c3ccccc3c3ccccc32)S(C)(=O)=O)c(C)c1 (centres undefined)	23µM*	5%	-26%	?	13µM*	1
CCc1nnc(NC(=O)CSc2nnc(COc3ccccc3)n2-c2ccc(C)cc2)s1	i	6%	-1%	5%	i	-5
COc1ccc(OC)c(NC(=O)c2cc(-c3cc(Cl)ccc3O)n[nH]2)c1	?	?	15%	15µM*	?	0
Clc1ccc(CN2CCN(c3ccccc3)CC2)cn1	i	-12%	4%	4%	i	4
COC(=O)CNC(c1ccccc1)c1cc(Br)ccc1NS(=O)(=O)c1ccc(C)cc1 (centres undefined)	i	4%	-24%	9%	5.8µM*	3
COc1cccc(N(CC(=O)Nc2ccc3c(c2)OCO3)S(=O)(=O)c2ccccc2)c1	i	16%	-1%	9%	16µM*	-11
C[C@H](O)[C@@H]1CN2CCc3c([nH]c4ccccc34)[C@@H]2C[C@@H]1N(C)C(=O)Nc1cc(Cl)cc(Cl)c1	?	.	.	.	i	.
Cc1ccc(OCc2nnc(SCC(=O)N3c4ccccc4Sc4ccc(Cl)cc43)o2)cc1	i	-55%	1%	-2%	8.2µM*	-20
COc1ccc(CCNC(=O)c2cnn3c2NC(=C2CC2)C=C3C(F)F)cc1OC	?	.	.	.	i	.
CCCCC(CC)CNC(=O)CN(C)S(=O)(=O)c1ccc2c(c1)c(=O)n(C)c(=O)n2C (centres undefined)	i	.	.	.	i	.
COCC(C)n1c(SCC(=O)Nc2cccnc2Cl)nc2ccccc2c1=O (centres undefined)	i	.	.	.	?	.
NNC(=O)c1[nH]c2ccccc2c1-c1ccccc1	?	9.2µM*	1%	?	i	-3
O=C(O)c1ccc(S(=O)(=O)N2CCSCC2)cc1	i	-4%	-2%	-7%	i	-14
COC(=O)c1cc(=O)n(-c2ccccc2)c(=Nc2ccccc2)s1	?	?	-9%	18µM*	i	-29
CC(C)N1CCC2(CC1)N=C(c1ccc3c(c1)OCO3)CC(c1cc(Cl)ccc1O)N2 (centres undefined)	15µM*	?	-3%	5.8µM*	?	-18
O=C1Nc2ccccc2/C1=N/N=C/c1cccc(O)c1	i	0%	-3%	-1%	i	2
O=C(Cc1cccs1)N/N=C/C(Br)=C/c1ccccc1	i	14%	-2%	18µM*	i	3
O=C(c1sc2cc([N+](=O)[O-])ccc2c1Cl)N1CCOCC1	i	-7%	-1%	4%	i	-21
O=C(NCc1ccccc1F)C1CCCN1S(=O)(=O)c1ccc(Cl)cc1 (centres undefined)	i	-10%	5%	-1%	i	0
COc1ccc2c(c1OC)C(=O)OC2[C@H]1c2c(cc3c(c2OC)OCO3)CCN1C (some centres undefined)	.	7%	.	14%	.	.
Cc1ccc(N(C)S(=O)(=O)c2cc(-c3cnc(C4CC4)o3)ccc2C)cc1	?	28%	-16%	23µM*	i	-12
COCCOC(=O)c1c(C)oc2ccc(NS(=O)(=O)c3ccc(C(=O)O)cc3)cc12	i	-4%	2%	-3%	i	-6
O=C(CN1CCN(S(=O)(=O)c2ccc3ccccc3c2)CC1)Nc1ccc(N2CCOCC2)cc1	i	-3%	4%	3%	i	-16
